The supplement of paper PMC10849652
About 7,900 targets were measured; listed, in parts, are those with a hit and a random draw of the rest. About 0.6% of all pairs of compound and target were hits. Values without a mark were called inactive.

Assays:
Experiment in all cases: log2 fold change, soluble protein after heating vs DMSO (PISA); higher = thermal stabilisation; K562 cells, 10 uM, 30 min; active = over 0.2 and 3.5 SD of the protein, either way, in both replicates (recomputed)
[1] = compound: CC[C@@H]1C(=O)N(C)c2cnc(Nc3ccc(C(=O)NC4CCN(C)CC4)cc3OC)nc2N1C1CCCC1
Outline: (§1)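 K562 cells at 2×10^6 cells/mL were given 10 μM compound for 30 min. Aliquots then went through 3 min of heating across 48°C-58°C, were pooled, and were extracted in PBS with 0.5% NP-40 at 4°C, and the supernatant after 21,000xg for 90 min was quantified by TMTpro 16plex LC-MS/MS with channel sums equalised. Thermal stability relative to control samples, from duplicates, is given as log2 fold change.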

volasertib = compound: CC[C@@H]1C(=O)N(C)c2cnc(Nc3ccc(C(=O)N[C@H]4CC[C@H](N5CCN(CC6CC6)CC5)CC4)cc3OC)nc2N1C(C)C [volasertib]
Outline: as §1

[2] = compound: CC[C@H](C)N1C=C(C2=C(C=C(C=C21)C3=CN=C(C=C3)N4CCNCC4)C(=O)NCC5=C(C=C(NC5=O)C)C)C
Outline: as §1

epoxomicin = compound: CC[C@H](C)[C@@H](C(=O)N[C@@H]([C@@H](C)O)C(=O)N[C@@H](CC(C)C)C(=O)[C@]1(CO1)C)NC(=O)[C@H]([C@@H](C)CC)N(C)C(=O)C [epoxomicin]
Outline: as §1

[3] = compound: CCn1c(C(=O)N(C2CC2)C2CC2)cc2c3c(ncn3C)c(Nc3cc(C)n(C)n3)nc21
Outline: as §1

[4] = compound: CCn1cc(-c2ccnc3[nH]c(-c4cccc(CN(C)C)c4)cc23)c(-c2ccc(NC(=O)N(C)C)cc2)n1
Outline: as §1

[5] = compound: CN(C)CC(=O)Nc1ccc2[nH]c(=O)c3ccccc3c2c1
Outline: as §1

rosiglitazone = compound: CN(CCOC1=CC=C(C=C1)C[C@H]2C(=O)NC(=O)S2)C3=CC=CC=N3 (racemic) [rosiglitazone]
Outline: as §1

[6] = compound: CN1C2=C(C3=C1C(=O)N(N=C3)CC4=CC(=CC=C4)N)SC(=C2)S(=O)C
Outline: as §1

[7] = compound: CN1CCC(CNc2ccc3ncc(-c4cccc(OC(F)(F)F)c4)n3n2)CC1
Outline: as §1

saracatinib = compound: CN1CCN(CCOc2cc(OC3CCOCC3)c3c(Nc4c(Cl)ccc5c4OCO5)ncnc3c2)CC1 [saracatinib]
Outline: as §1

sotrastaurin = compound: CN1CCN(c2nc(C3=C(c4c[nH]c5ccccc45)C(=O)NC3=O)c3ccccc3n2)CC1 [sotrastaurin]
Outline: as §1

alvocidib = compound: CN1CC[C@H](c2c(O)cc(O)c3c(=O)cc(-c4ccccc4Cl)oc23)[C@H](O)C1 [alvocidib]
Outline: as §1

Tubastatin A = compound: CN1CCc2c(c3ccccc3n2Cc2ccc(C(=O)NO)cc2)C1 [Tubastatin A]
Outline: as §1

[8] = compound: CNC(=O)C1=CC=CC=C1NC2=NC(=NC=C2Cl)NC3=C(C=C(C=C3)N4CCOCC4)OC
Outline: as §1

defactinib = compound: CNC(=O)c1ccc(Nc2ncc(C(F)(F)F)c(NCc3nccnc3N(C)S(C)(=O)=O)n2)cc1 [defactinib]
Outline: as §1

rucaparib = compound: CNCc1ccc(-c2[nH]c3cc(F)cc4c3c2CCNC4=O)cc1 [rucaparib]
Outline: as §1

[9] = compound: CNc1nc(-c2ccc3c(N)n[nH]c3c2)cc(N2C[C@@H](C(=O)NC3CCCCC3)CC[C@H]2C)n1
Outline: as §1

encorafenib = compound: COC(=O)N[C@@H](C)CNc1nccc(-c2cn(C(C)C)nc2-c2cc(Cl)cc(NS(C)(=O)=O)c2F)n1 [encorafenib]
Outline: as §1

[10] = compound: COC(=O)[C@H](CCSC)NC(=O)C1=C(C=C(C=C1)NC[C@H](CS)N)C2=CC=CC=C2
Outline: as §1

Chain of UniProt P33240 (P33240 whole entry, looked up): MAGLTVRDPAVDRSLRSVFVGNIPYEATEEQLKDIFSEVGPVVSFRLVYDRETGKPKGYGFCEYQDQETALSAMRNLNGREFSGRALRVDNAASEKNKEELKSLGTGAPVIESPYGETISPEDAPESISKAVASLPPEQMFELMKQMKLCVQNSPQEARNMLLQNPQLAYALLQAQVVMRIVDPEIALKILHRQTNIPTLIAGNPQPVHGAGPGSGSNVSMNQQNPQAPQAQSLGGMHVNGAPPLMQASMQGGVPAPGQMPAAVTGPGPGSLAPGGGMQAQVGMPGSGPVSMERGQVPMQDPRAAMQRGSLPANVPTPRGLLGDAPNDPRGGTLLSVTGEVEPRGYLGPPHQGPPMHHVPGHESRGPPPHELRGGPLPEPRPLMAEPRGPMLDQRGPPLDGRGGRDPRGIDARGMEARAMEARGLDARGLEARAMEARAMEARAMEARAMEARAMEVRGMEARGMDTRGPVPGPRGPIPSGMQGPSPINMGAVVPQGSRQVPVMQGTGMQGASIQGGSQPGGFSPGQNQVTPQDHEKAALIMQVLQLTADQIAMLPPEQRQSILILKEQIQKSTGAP
Chain of UniProt O75976 (O75976 whole entry, looked up): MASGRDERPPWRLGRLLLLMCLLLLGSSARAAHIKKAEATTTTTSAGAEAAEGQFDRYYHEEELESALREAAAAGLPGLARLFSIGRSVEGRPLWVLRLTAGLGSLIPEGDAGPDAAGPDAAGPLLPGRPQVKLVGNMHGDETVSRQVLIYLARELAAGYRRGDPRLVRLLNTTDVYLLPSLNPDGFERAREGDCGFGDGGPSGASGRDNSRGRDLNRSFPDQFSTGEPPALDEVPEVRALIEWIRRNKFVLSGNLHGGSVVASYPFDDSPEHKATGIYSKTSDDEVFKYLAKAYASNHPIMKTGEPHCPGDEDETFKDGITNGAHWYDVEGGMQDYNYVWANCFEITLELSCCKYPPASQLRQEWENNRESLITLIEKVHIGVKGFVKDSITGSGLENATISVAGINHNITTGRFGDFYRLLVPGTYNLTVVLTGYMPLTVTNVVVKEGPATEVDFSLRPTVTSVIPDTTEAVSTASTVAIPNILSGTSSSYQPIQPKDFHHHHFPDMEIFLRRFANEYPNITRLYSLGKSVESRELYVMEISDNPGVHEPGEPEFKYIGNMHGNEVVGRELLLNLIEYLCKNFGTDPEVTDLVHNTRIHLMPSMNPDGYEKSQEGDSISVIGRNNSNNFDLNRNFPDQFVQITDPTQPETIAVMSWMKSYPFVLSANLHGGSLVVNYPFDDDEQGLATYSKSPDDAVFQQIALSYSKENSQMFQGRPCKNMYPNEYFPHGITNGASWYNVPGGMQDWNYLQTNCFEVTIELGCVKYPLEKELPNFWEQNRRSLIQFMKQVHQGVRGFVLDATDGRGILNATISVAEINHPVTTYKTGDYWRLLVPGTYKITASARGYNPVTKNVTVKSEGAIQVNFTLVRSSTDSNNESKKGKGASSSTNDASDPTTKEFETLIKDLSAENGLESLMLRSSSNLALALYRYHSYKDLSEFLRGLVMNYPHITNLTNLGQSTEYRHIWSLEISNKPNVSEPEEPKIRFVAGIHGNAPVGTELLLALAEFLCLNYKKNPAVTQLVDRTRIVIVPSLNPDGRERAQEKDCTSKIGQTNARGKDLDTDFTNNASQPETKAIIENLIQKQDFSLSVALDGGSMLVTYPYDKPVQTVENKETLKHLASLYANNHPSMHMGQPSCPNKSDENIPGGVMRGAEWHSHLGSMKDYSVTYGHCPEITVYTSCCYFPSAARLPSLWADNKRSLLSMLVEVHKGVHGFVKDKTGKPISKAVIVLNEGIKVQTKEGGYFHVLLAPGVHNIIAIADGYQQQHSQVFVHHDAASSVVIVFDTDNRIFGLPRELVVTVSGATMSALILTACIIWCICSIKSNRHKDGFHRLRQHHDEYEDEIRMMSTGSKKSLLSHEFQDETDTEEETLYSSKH
Chain of UniProt P14635 (P14635 whole entry, looked up): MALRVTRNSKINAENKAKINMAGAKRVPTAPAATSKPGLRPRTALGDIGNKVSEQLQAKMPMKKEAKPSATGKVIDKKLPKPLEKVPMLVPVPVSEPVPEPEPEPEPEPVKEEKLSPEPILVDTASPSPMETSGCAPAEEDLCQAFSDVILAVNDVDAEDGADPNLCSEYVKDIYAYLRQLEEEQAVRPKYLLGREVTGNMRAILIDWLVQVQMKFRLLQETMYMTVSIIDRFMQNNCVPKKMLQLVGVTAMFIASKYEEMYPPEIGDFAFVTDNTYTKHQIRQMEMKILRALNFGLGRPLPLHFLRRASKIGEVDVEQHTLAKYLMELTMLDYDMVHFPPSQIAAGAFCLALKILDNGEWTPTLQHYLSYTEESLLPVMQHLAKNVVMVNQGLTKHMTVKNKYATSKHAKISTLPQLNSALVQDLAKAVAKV
Chain of UniProt P68400 (P68400 whole entry, looked up): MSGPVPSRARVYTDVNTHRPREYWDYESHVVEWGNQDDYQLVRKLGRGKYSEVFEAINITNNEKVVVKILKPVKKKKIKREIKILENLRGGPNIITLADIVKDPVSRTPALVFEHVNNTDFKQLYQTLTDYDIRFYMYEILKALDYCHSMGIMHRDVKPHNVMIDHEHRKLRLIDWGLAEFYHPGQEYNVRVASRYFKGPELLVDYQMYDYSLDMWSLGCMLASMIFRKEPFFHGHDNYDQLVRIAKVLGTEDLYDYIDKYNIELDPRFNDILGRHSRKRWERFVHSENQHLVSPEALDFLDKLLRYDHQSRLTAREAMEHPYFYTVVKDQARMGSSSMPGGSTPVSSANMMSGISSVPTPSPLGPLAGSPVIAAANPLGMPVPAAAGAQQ
Chain of UniProt P60033 (P60033 whole entry, looked up): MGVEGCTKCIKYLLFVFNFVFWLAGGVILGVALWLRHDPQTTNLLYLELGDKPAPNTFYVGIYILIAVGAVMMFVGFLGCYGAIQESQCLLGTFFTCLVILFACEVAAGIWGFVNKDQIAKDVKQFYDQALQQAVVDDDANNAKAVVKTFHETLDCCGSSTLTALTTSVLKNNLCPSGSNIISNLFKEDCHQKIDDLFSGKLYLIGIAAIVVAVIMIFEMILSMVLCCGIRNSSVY
Chain of UniProt P51798 (P51798 whole entry, looked up): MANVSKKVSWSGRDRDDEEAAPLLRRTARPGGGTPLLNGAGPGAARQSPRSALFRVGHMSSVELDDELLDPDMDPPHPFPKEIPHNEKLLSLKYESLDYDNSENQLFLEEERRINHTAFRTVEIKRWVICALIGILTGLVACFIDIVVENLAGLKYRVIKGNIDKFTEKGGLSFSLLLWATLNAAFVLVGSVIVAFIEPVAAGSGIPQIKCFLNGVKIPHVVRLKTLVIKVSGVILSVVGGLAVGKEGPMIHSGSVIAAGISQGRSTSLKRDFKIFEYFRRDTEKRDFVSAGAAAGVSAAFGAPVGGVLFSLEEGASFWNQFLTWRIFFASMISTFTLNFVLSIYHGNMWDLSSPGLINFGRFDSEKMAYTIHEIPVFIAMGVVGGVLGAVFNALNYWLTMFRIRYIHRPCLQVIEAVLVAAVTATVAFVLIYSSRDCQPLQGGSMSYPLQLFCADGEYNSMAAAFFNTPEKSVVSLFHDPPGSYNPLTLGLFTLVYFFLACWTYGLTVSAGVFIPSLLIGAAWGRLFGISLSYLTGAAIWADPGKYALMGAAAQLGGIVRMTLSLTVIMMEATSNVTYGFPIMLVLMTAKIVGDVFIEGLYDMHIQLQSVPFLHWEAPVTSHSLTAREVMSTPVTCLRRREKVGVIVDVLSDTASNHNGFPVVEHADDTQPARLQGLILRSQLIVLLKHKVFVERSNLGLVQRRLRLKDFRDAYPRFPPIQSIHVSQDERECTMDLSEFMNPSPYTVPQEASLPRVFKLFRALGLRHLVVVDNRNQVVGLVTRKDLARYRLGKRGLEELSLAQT
Chain of UniProt P08174 (P08174 whole entry, looked up): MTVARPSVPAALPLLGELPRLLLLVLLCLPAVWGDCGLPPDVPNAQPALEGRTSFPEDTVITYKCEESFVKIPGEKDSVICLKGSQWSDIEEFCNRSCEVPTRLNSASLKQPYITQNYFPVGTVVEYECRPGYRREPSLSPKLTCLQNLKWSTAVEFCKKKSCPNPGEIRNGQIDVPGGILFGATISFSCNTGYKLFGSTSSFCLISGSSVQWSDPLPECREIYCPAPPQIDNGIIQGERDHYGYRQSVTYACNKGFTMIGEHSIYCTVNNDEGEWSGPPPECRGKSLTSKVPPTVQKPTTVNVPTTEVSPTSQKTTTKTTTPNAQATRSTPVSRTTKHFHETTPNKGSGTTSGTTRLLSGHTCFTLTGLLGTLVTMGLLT
Chain of UniProt Q5T6V5 (Q5T6V5 whole entry, looked up): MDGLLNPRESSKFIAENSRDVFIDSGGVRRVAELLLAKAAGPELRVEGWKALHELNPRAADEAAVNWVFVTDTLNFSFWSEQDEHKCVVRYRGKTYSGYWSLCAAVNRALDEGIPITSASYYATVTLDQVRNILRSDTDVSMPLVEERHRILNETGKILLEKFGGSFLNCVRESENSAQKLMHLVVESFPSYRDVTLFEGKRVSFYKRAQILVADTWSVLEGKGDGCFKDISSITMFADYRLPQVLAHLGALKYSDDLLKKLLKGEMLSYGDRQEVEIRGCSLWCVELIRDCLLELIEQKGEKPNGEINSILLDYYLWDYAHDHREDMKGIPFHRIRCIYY
Chain of UniProt O75390 (O75390 whole entry, looked up): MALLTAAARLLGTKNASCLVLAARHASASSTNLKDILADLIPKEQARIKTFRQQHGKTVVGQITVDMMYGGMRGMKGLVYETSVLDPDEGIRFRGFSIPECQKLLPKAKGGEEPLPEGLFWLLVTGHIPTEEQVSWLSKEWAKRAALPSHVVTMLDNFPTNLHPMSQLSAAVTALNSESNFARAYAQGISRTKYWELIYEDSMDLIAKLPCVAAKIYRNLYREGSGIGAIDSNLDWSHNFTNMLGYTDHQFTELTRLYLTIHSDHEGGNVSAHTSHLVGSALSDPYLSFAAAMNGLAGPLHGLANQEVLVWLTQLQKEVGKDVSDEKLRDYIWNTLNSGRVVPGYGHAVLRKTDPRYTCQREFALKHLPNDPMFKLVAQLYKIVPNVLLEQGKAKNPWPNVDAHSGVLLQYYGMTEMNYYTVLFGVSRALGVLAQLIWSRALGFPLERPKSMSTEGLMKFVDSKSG

Target	log2 fold change [1]	log2 fold change (volasertib)	log2 fold change [2]	log2 fold change (epoxomicin)	log2 fold change [3]	log2 fold change [4]	log2 fold change [5]	log2 fold change (rosiglitazone)	log2 fold change [6]	log2 fold change [7]	log2 fold change (saracatinib)	log2 fold change (sotrastaurin)	log2 fold change (alvocidib)	log2 fold change (Tubastatin A)	log2 fold change [8]	log2 fold change (defactinib)	log2 fold change (rucaparib)	log2 fold change [9]	log2 fold change (encorafenib)	log2 fold change [10]
CD55 isoform 7 (UniProt P08174)	0.172	0.096	-0.031	0.086	0.02	-0.006	-0.042	-0.078	-0.005	0.228 (active)	0.06	-0.01	0.03	0.033	0.012	0.007	0.022	0.028	-0.016	0.039
CCNB1 (UniProt P14635)	0.023	0.026	-0.027	0.083	-0.007	-0.004	0.012	0.017	-0.043	-0.032	-0.005	0.02	-0.006	-0.018	-0.051	-0.065	-0.025	-0.034	-0.002	0.035
CTBS (UniProt Q01459)	-0.494 (active)	-0.376 (active)	-0.074	0.033	0.007	0.069	0.013	-0.058	0.045	-0.44 (active)	0.081	-0.245	0.029	0.038	0.023	-0.082	0.055	-0.132	-0.093	-0.038
CSTF2 (UniProt P33240)	0.06	0.233 (active)	-0.024	-0.077	0.011	0.041	-0.048	0.01	-0.085	-0.004	-0.02	0.105	0.045	-0.064	-0.023	0.023	0.034	-0.092	-0.08	-0.028
CPD (UniProt O75976)	-0.152	-0.33	-0.017	0.025	0.036	-0.044	-0.024	0.002	0.029	-0.399 (active)	-0.047	-0.011	-0.007	0.03	-0.002	-0.026	0.017	-0.006	0.042	0.012
C9orf64 (UniProt Q5T6V5)	-0.066	-0.309	0.103	-0.004	-0.094	-0.149	0.075	0.119	-0.007	-0.396 (active)	-0.053	-0.124	-0.177	0.036	-0.04	-0.067	0.377 (active)	-0.018	0.047	0.016
CLINT1 isoform 3 (UniProt Q14677)	0.17	0.047	-0.01	-0.038	-0.006	0.042	-0.06	-0.055	0.075	0.259 (active)	0.083	0.041	0.061	-0.036	0.185	0.035	0.109	-0.06	-0.059	0.012
CSNK2A1 (UniProt P68400)	0.007	0.04	0.002	-0.012	0.003	-0.117	-0.007	0.024	-0.04	-0.233	0.016	0.059	-0.082	-0.019	0.263 (active)	-0.113	-0.079	-0.045	-0.038	-0.034
CCDC59 (UniProt Q9P031)	0.065	0.186	-0.006	-0.067	-0.013	0.088	-0.08	-0.064	0.394	0.176	-0.222	0.023	0.267	0.127	0.007	0.309	0.029	0.05	0.026	-0.015
CD81 (UniProt P60033)	0.393 (active)	0.193	-0.06	0.013	0.058	-0.226	0.098	0.013	-0.139	0.145	0.163	0.103	0	-0.064	-0.029	-0.053	-0.152	0.207	0.199	0
CS (UniProt O75390)	0.04	0.158	0.027	0.01	0.032	-0.059	0.032	0.083	-0.088	-0.222 (active)	-0.001	0.02	-0.074	-0.015	0.011	-0.069	0.022	-0.055	-0.042	-0.002
CLCN7 (UniProt P51798)	-0.338 (active)	-0.297	0.031	-0.001	-0.022	-0.047	-0.01	0.049	0.009	-1.05 (active)	0.004	-0.112	0.007	-0.071	0.044	0.025	-0.052	-0.156	0.151	-0.04
COX5B (UniProt P10606)	0.06	-0.02	-0.047	0.192	-0.051	-0.043	-0.013	-0.01	-0.037	0.541 (active)	-0.076	0.113	-0.018	0.052	0	-0.046	-0.01	0.024	-0.033	0.006
COPS3 (UniProt Q9UNS2)	0.001	-0.017	-0.001	0.054	0	-0.014	-0.017	0.007	-0.038	-0.03	-0.016	0.02	-0.019	-0.025	-0.021	-0.023	-0.037	-0.013	-0.003	0.033
CHMP4C (UniProt Q96CF2)	-0.23	-0.043	-0.014	-0.016	0.06	-0.034	0.005	0.028	-0.206	-0.089	0	0.042	0.02	-0.009	-0.173	-0.047	-0.032	-0.138	-0.097	0.007
CAVIN1 (UniProt Q6NZI2)	0.072	0.182	-0.007	-0.125	0.013	0.085	-0.06	-0.037	0.124	-0.074	-0.065	-0.053	0.101	0.159	-0.015	0.226	0.098	0.119	0.122	0.034
